Source: PubChem BioAssay
The list is not random: actives were taken first. Their share in the collection is about 7.4%.
NPC1 prom act = NPC1 promoter activation. Potency, µM (doses to about 9.22 µM), inactives show at the highest dose activation, hits mostly activators. 320,000 compounds, 2.4% hits. Huh7 NPC1 promoter luciferase reporter, 24 h; further: % of control where 0% means no effect; nearly all actives have a fitted effect of over 60% in size
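NPC1 promoter–luciferase Huh7 cells; 24 h compound; luminescence.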
Luc counter = blocks Kinase-Glo luciferase, a counter-screen artifact. Q27757. Kinase-Glo luciferase, ATP luminescence, 8 min. Potency, µM (doses to about 38.3 µM), inactives show top-dose activity change, negative = inhibition, most hits filed as inhibitors. 200,000 compounds, 0.28% hits; further: on the % scale 0 is the no-effect control and ±100 the full control effect; nearly all actives have a fitted effect of over 60% in size
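Inhibition of Kinase-Glo luciferase light generation was assessed at 10 uM ATP in pH 7.2 imidazole buffer, with luminescence measured after eight minutes at ambient temperature.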
ELG1 genotox = induces genotoxicity in HEK293T cells with luciferase-tagged ELG1; HEK293T ELG1-luciferase reporter, luminescence, 16 h; Potency, µM (highest dose often 46 µM), for the others: top-dose activity change, positive = activation, usual class: activators; 330,000 compounds, 1.3% hits; AID 504466; further: % of control where 0% means no effect; nearly all actives have a fitted effect of over 60% in size
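Luminescence read-out: rising ELG1-luciferase signal, reflecting elevated ELG1 protein under genetic stress, flags genotoxic compounds. Cells were treated for 16 hr at 37 °C before ONE-Glo detection.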
Rab9 prom act = activators of Rab9 promoter; 320,000 compounds, 2.8% hits; Potency, µM (doses to about 9.22 µM), for the others: top-dose activation, negative = inhibition, usual class: activators; Huh7 Rab9 promoter-luciferase reporter, luminescence, 24 h; further: % of control where 0% means no effect; nearly all actives have a fitted effect of over 60% in size
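Cell-based reporter: Huh7 stable for Rab9 promoter-driven luciferase, plated in reduced-serum medium with 10% FBS at 1500 cells/well, compound-treated 24 h at 37 °C, luminescence read after 10 min reagent.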
SMN2 splice up = increases expression of the SMN2 splice variant | HEK293 SMN2-luciferase splicing reporter, luminescence, 30-36 h | Potency, µM (doses to about 46.1 µM), for inactives: at the top dose activity change, positive = activation, hits mostly activators | 210,000 compounds, 2.8% hits; further: % of control where 0% means no effect; nearly all actives have a fitted effect of over 55% in size
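qHTS luciferase splicing reporter: luminescence rises when SMN2 exon 7 is included in transfected HEK293 cells. Compound exposure lasted 30-36 h at 37C, with 4.5 mM final sodium butyrate as control, followed by a ONE-Glo read.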
FLuc counter = counter-screen for miR-21 project: firefly luciferase inhibitors or activators. purified FLuc, Km substrates, luminescence inhibition. Potency, µM (doses to about 57.5 µM), inactives show at the highest dose activity change, negative = inhibition, actives largely listed as inhibitors. P08659. 360,000 compounds, 6.9% hits. AID 588342;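 further: plate controls were vehicle for no effect and reference inhibitor for full effect; nearly all actives have a fitted effect of over 55% in size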
Target sequence (P08659 whole entry, looked up): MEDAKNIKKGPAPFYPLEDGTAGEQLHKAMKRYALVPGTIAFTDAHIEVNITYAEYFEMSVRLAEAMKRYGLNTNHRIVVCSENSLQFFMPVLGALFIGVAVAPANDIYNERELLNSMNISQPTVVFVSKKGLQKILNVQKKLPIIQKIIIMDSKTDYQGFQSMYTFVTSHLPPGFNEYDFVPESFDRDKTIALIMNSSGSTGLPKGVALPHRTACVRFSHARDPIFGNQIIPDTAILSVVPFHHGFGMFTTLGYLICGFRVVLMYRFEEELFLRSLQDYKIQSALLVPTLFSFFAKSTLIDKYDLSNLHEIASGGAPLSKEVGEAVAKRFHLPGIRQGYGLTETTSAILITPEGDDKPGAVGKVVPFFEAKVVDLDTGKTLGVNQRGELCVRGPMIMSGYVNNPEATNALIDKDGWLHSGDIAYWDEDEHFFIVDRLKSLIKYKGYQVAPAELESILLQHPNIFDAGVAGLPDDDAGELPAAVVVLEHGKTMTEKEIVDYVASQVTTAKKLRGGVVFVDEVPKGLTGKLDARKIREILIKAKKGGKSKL
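Purified P. pyralis luciferase (10nM final) with 10uM D-luciferin and 10uM ATP (Km levels) in 50mM Tris acetate pH 7.5, 10mM Mg acetate, 0.01% Tween-20, 0.05% BSA; qHTS 6-point titration, ~60 µM downward; luminescence read.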
* = called active by the depositor; ? = inconclusive; nt = not tested or not shown; [ ] = remark or other dose. The call rests on the fitted dose curve; in most records, active means well fitted curve in the direction sought with a large enough effect; inconclusive means small, poorly fitted or top-dose-only effect, or another doubt; inactive means no such curve, though single readings can be large; an effect the other way counts as inactive or inconclusive. Potency means the concentration at half of the fitted maximal effect.

SMILES | NPC1 prom act | Luc counter | ELG1 genotox | Rab9 prom act | SMN2 splice up | FLuc counter
CCNc1nc(NCC)nc(N/N=C/c2ccc(Br)cc2)n1 | -15% | -4% | -10% | -3% | -21% | -13%
NC(=O)c1cccnc1Nc1ccccc1F | 17% | 0% | ? | 15% | 21% | -14%
COC(=O)c1cccc(NC(=O)Nc2ccc(Cl)cc2)c1 | 2.2µM* | nt | -1% | 3.2µM* | nt | 2.7µM*
CCCCCn1c(=O)[nH]c2cc(C(=O)Nc3ccc(OC)c(OC)c3)ccc2c1=O | nt | nt | nt | nt | -1% | -1%
O=S(=O)(O)c1cc(O)c2c(O)c(N=Nc3cc(Cl)ccc3O)c(S(=O)(=O)O)cc2c1 | -7% | nt | -4% | -10% | nt | 21µM*
CCc1nc2oc3ccc(C)cc3c(=O)c2cc1C(=O)OC | 3.5µM* | nt | ? | 3.5µM* | nt | 3µM*
OCC#CCSc1nnc(-c2ccc(Br)cc2)o1 | 10% | 1% | 21µM* | -4% | -10% | ?
CCN(CC(=O)NCc1ccncc1)S(=O)(=O)c1ccccc1 | 2% | nt | -4% | -1% | nt | 8%
O=C(O)c1ccccc1N/N=C/c1cc(Br)cc(Br)c1O | 1.6µM* | nt | ? | 1.4µM* | nt | 7.6µM*
COc1ccc(C(=O)Oc2cc(C)c(CN3CCOCC3)cc2C)cc1OC | 0% | nt | -8% | -8% | nt | 4%
COc1ccc(-c2csc(Nc3ccc(C)cn3)n2)cc1OC | 4% | 5% | -1% | ? | -19% | 17µM*
O=C(/C=C/c1ccc(F)cc1)N1CCN(c2ncccn2)CC1 | 12% | 1% | -11% | 9% | 6% | ?
Cc1ccc(S(=O)(=O)NC2=NCN(C(C)C)CN2)cc1 | 2% | nt | 1% | 1% | nt | -1%
CCN(Cc1ccccc1)C(=O)c1ccc(CNS(=O)(=O)c2ccc(C)cc2)cc1 | -2% | 3% | 1% | -6% | -41% | 5%
COCc1c(Br)c(C)nc2sc3c(=O)[nH]nnc3c12 | -4% | nt | 1% | -9% | nt | -5%
CCOC(=O)c1c(Nc2ccccc2)sc(/C=C2\C=Nc3ccccc32)c1O | -4% | -3% | 12% | -3% | -6% | 6%
C=CCn1c(O)c(N=O)c2ccccc21 | 0% | nt | 2% | 0% | nt | -3%
C=CCOC(=O)c1c(C)nc2cc3c(cc2c1C)OCO3 | 19% | -3% | 7% | 24% | ? | 17µM*
COC(=O)c1sc(-c2ccc(C(C)(C)C)cc2)cc1NC(=O)CCC(=O)O | 24% | nt | ? | 27% | nt | 1.5µM*
O=C(NN=C1CCCCCCCCCCC1)c1ccccc1F | 0% | 3% | -1% | 1% | 19% | -1%
O=C(COC(=O)CCC(=O)c1cccs1)Nc1cc(S(=O)(=O)N2CCOCC2)ccc1Cl | -5% | 4% | -7% | -1% | -30% | 4%
O=C(c1cc(-c2ccc(F)cc2)on1)N1CCCC1 | 0.79µM* | nt | ? | 0.63µM* | nt | 2.7µM*
COC(=O)c1ccc(CSc2nnc(NC(=O)C3CC(=O)N(c4ccc5c(c4)OCCO5)C3)s2)cc1 (stereo not drawn) | -1% | 4% | 6% | -4% | -8% | -6%
Cc1cc(C=O)c(C)n1-c1cccc(C(=O)O)c1 | -2% | -3% | 0% | -7% | nt | 4%
O=S(=O)(NCC1CCCO1)c1ccc(-c2ccc(Cl)cc2)cc1 (stereo not drawn) | -9% | -3% | 4% | -14% | -62% | -9%
SMILES | NPC1 prom act | Luc counter | ELG1 genotox | Rab9 prom act | SMN2 splice up | FLuc counter
Cn1c(NC(=O)c2cccc(Cn3cc(Cl)cn3)c2)nc2ccccc21 | 2.2µM* | -2% | 10µM* | 2.2µM* | 13µM* | 19µM*
COC(=O)c1ccc(/C=C(\C#N)c2ccccn2)cc1 | 1.1µM* | ? | 2.6µM* | 0.89µM* | ? | 2.4µM*
Cc1ccc(OCCCSc2ncccn2)cc1C | ? | 0% | ? | ? | 20µM* | 15µM*
NC(N)=NC(N)=Nc1ccc(S(N)(=O)=O)cc1 | nt | -5%[7.66 µM] | nt | nt | -8%[9.22 µM] | nt
CC1=C(C(N)=O)C(c2cccs2)NC(=O)N1 (stereo not drawn) | 3% | nt | 2% | -2% | nt | 0%
CC1=NN(c2ccccc2)C(=O)/C1=C\N(O)c1ccccc1 | -2% | nt | 0% | 12% | nt | ?
O=C(Nc1ccc(F)cc1)Nc1ccc2snnc2c1 | nt | nt | nt | nt | 8% | 24µM*
CC(=O)c1sc(NC(=O)c2ccccc2C)nc1C | 21% | ? | ? | ? | 12% | ?
Cc1ccc(S(=O)(=O)N2CCOCC2)cc1NC(=O)COc1ccc(-c2nnco2)cc1 | -4% | 1% | -11% | 0% | -13% | -12%
O=S(=O)(CCN1C=CC(C(F)(F)F)=NCC1)c1ccc(Cl)cc1Cl | -2% | nt | 1% | 8% | nt | 0%
Cc1cc(Br)ccc1NC(=O)CN(C)C(=O)C1=COCCO1 | nt | nt | 1% | nt | nt | nt
COC(=O)CC(=O)CSc1nc2c(cc1C#N)CCC2 | 2% | -4% | 27% | 20% | 1.3µM* | 13µM*
Cn1c(NC(=O)c2ccccc2NC(=O)C(C)(C)C)nc2ccccc21 | -4% | 3% | -41% | -2% | -2% | 27µM*
CCC1Sc2ccccc2N(CC(=O)NCc2ccc(C)cc2)C1=O (stereo not drawn) | nt | nt | nt | nt | nt | -6%
CN(C)S(=O)(=O)c1ccc(C(=O)OCCc2ccccc2)cc1 | 1% | nt | 14% | 0% | nt | 15µM*
O=C(CCc1nnc(CCCc2ccccc2)o1)N1CCCCCC1 | ? | -2% | ? | ? | nt | 21µM*
Nn1c(SCC(=O)Nc2nccs2)nnc1-c1cccnc1 | 6% | nt | 1% | -10% | nt | nt
C/C(=N\NC(=O)c1ccccc1)c1cccc(Br)c1 | ? | 0% | ? | 2.5µM* | ? | 13µM*
NS(=O)(=O)c1ccc(N/N=C/c2cn(-c3ccccc3)nc2-c2cccs2)c([N+](=O)[O-])c1 | -7% | -7% | -7% | -38% | -91% | -17%
CCCn1c(=O)c2ccccc2n2c(SCc3nc4ccccc4s3)nnc12 | 3% | -5% | ? | ? | ? | 11µM*
